PubChem BioAssay (EPA / NIEHS)
“And” between values parts separate entries of the source, which are not always exact repeats. Equal entries are not always repeated. The source holds several records for some structures; these can differ, active in one and inactive in another. The source made the active and inactive calls. Rule for the calls: active = hit-call score of the fitted dose curve at least 0.9, where 1 is the maximum; inactive = score below 0.9.

Each compound was assayed on Cytochrome P450 (CYP1A1), CYP1A1 (gene 1543) (assay: LTEA_HepaRG_CYP1A1: Life Technologies and Expression Analysis (LTEA) Assay for Cytochrome P450 (CYP1A1) using HepaRG (AID 2283454)). Conditions: mRNA level, 48 h; actives raise or lower the signal.
Method: LTEA_HepaRG is a cell based, multiplexed-readout assay that uses HepaRG, a human liver cell line, with measurements taken at 48 hours after chemical dosing on a 96-well plate.LTEA_HepaRG_CYP1A1 is one of 102 assay component(s) measured in the LTEA HepaRG cell culture assay. It is a marker of NR mediated metabolism.Data from the assay component LTEA_HepaRG_CYP1A1 was analyzed into 1 endpoint. This assay endpoint, LTEA_HepaRG_CYP1A1, was analyzed with bidirectional fitting relative to DMSO as the negative control and baseline of activity. Using a type of inducible reporter, measures of mRNA induction for gain or loss-of-signal activity can be used to understand regulation of transcription factor activity. To generalize the intended target to other relatable targets, this assay endpoint is annotated to the cyp intended target family, where the subfamily is xenobiotic metabolism.
A total of 1060 chemcials from the ToxCast library were tested in eight-point concentration-response experiments. Cell culture and cytotoxicity assays were conducted at Thermo Fisher Scientific's Custom Services facility (Madison, WI). A single lot of human HepaRG cells (Thermo Fisher Scientific, Frederick, MD) was used for the cell culture experiments. 96-well format collagen type I coated plates of human HepaRG cells were prepared using established methods. Briefly, cryopreserved HepaRG cells were thawed, plated at a density of approximately 100,000 cells/well in HepaRG Thaw, Plate, and General Purpose media (HPRG770, Thermo Fisher Scientific), and incubated for 48 hours. 0.5% DMSO was selected as vehicle control to balance the requisite need of DMSO in HepaRG cultures to maintain differentiation (for example, baseline metabolism, proportions of hepatocytes vs. cholangiocytes), while enabling further hepatic receptor pathway activation (for example, PXR and CAR) in response to chemical exposure. 48 hours after plating, the culture medium was replaced with HepaRG Serum-Free Incudtion Media. Cells were exposed to each test chemical in duplicate and maintained in CO2 incubators for another 48 hours. Chemical plates were thawed to room temperature and 200x concentrations of treatment groups were prepared. 8-point conentration-reponse curves were made with the highest exposure at 100 uM, followed by half-log dilutions, all in 0.5% DMSO. Each test plate contained variouse controls, induction positive controls (1mM phenobarbital), cytotoxicity positive controls ([…] aflatoxin B1), vehicle controls (0.5% DMSO), and total lysis controls (0.5% DMSO). Cell morphology images were taken using an Essen IncuCyte FLR automated microscope, with six 96-well plates imaged in about 24 minutes. Images were captured and exported and JPEG files. Spent culture media was transfered to black-well plates for the LDH assay, and remaining media was sorted at -80 C for later use. Cells were treated with RLT buffer and frozen until shipped for gene expression analysis. Total RNA was isolated from the cell suspension in 75 uL of Buffer RLT (Qiagen, Germantown, MD 20874) by Quintiles/Expression Analysis (Durham, NC) using a custom isolation procedure. Total RNA from each plate well was transferred to a preamplification plate. Fluidigm's 96.96 Dynamic ArrayTM (Fluidigm, Amsterdam, the Netherlands) technology was used for gene expression analyses by quantitative reverse transcription polymerase chain reaction (qRT-PCR, performed by Quintiles/Expression Analysis, Durham, NC)89. Standard TaqManTM Assays (Applied Biosystems/ThermoFisher Scientific, Foster City, CA) were used to assess the expression of 93 genes selected based on their selectivity and sensitivity to important hepatic receptors known to be modulated by environmental chemicals; importance in human hepatocyte functionality; and hepatotoxicity. […]
For CC(C)(C)c1cc(O)ccc1O, the outcome was “inactive”. For CCOP(=S)(OCC)SCSP(=S)(OCC)OCC, the AC50 was 33.1 µM (active). CCC(=O)C(CC(C)N(C)C)(c1ccccc1)c1ccccc1 (stereo unspecified) was tested, and the AC50 was 55.3 µM (active). For O=C(O)C(Cl)(Cl)Cl, the outcome was “inactive” and the AC50 was 50 µM (active). In the case of COc1cc(-c2ccc(N)c(OC)c2)ccc1N, the AC50 is reported as 20.6 µM (active) and 24.2 µM (active). For O=C(O)C(F)(F)C(F)(F)C(F)(F)C(F)(F)C(F)(F)C(F)(F)C(F)(F)C(F)(F)C(F)(F)C(F)(F)F, the outcome was “inactive”. O=C(O)C(F)(F)C(F)(F)C(F)(F)C(F)(F)C(F)(F)C(F)(F)F was tested, and the outcome was “inactive”. For Cc1ccccc1N, the outcome was “inactive”. In the case of ClC1(Cl)C2(Cl)C3(Cl)C4(Cl)C(Cl)(Cl)C5(Cl)C3(Cl)C1(Cl)C5(Cl)C24Cl (stereo unspecified), the AC50 is reported as 23.3 µM (active). With CC(C)(c1ccccc1)c1ccc(O)c(C(C)(C)c2ccccc2)c1 the AC50 was 35.8 µM (active). C[C@]12CCC(=O)C[C@@H]1CC[C@@H]1[C@@H]2CC[C@]2(C)[C@@H](O)CC[C@@H]12 was tested, and the AC50 was 35.7 µM (active). With O=c1[nH]c(=O)[nH]c(=O)[nH]1 the outcome was “inactive”. For CCC(C)(C)c1ccc(O)c(C(C)(C)CC)c1, the AC50 was 74 µM (active). With O=C(Nc1ccc2[nH]ccc2c1)c1cc2cc(F)ccc2n1Cc1cccc(F)c1 the AC50 was 91.7 µM (active). CC(=O)[O][Hg][c]1ccccc1 was tested, and the outcome was “inactive”. In the case of ClCC(Cl)CCl, the outcome is reported as “inactive”. With CCOP(=S)(OCC)Oc1nc(Cl)c(Cl)cc1Cl the AC50 was 34.4 µM (active). CCN1CCC2(CC1)COc1cc3c(cc12)N(C(=O)c1ccc(-c2ccc(-c4nnc(C)o4)cc2C)cc1)CC3 was tested, and the AC50 was 9.34 µM (active). For NC(=O)O, the outcome was “inactive”. With Cn1sc(Cl)cc1=O the outcome was “inactive”. For C=C(C)C(=O)[O][Sn]([CH2]CCC)([CH2]CCC)[CH2]CCC, the AC50 was 2.87 µM (active). For O=C1C2(Cl)C3(Cl)C4(Cl)C(Cl)(Cl)C5(Cl)C3(Cl)C1(Cl)C5(Cl)C24Cl (stereo unspecified), the outcome was “inactive”. With CC(C)(C)CC(C)(C)c1ccc(O)cc1 the AC50 was 81.5 µM (active). In the case of CN(C)N=O, the outcome is reported as “inactive”. Oc1cccc2cccnc12 was tested, and the outcome was “inactive”. With C=CC(=O)OCCCCCC(C)C the AC50 was 50 µM (active). For CC12CC1(C)C(=O)N(c1cc(Cl)cc(Cl)c1)C2=O (stereo unspecified), the outcome was “inactive”. For CCCCCCCCc1ccc(O)cc1, the outcome was “inactive”. With CC(C)(OO)c1ccccc1 the AC50 was 65.7 µM (active). In the case of O=[N+]([O-])c1ccc(O)c([N+](=O)[O-])c1, the AC50 is reported as 71.5 µM (active).
